Source: PubChem BioAssay (several laboratories)
SKN-1 inh: C. elegans SKN-1 inhibition; C. elegans VP596 Pgst-4::GFP/RFP ratio, acrylamide-induced, 24 h; inhibition, % at 21.8 µM; 360,000 tested, 0.49% active;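 active = interference check ratio from 0.5 to 1.5 plus GFP to RFP signal ratio inhibition reaching or exceeding a fixed threshold, cut at about 30% in these data, passing the limit was not always enough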
CendR NRP1 mod: NRP-1/CendR interaction modulation | 360,000 tested, 0.85% active | FAM-RPARPAR peptide binding to NRP-1, fluorescence polarization | inhibition, % at 25 µM | AID 602438;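 active = inhibition or corrected inhibition above about 18%, plus a signal ratio from 0.5 to 1.5, limit read from the data, passing the limit was not always enough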
F508del corr: correctors of CFTR F508del function in bronchial epithelial cells. CFBE cells, YFP halide quenching; stimulated with forskolin plus potentiator P3; % fluorescence drop versus neutral controls. activity (quench increase), % at 7.58 µM. 350,000 tested, 0.36% active;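 active = mean added fluorescence quench of at least 8% versus neutral control, with both replicates also reaching 8%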;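 also: cells transiently co-express mutant CFTR-F508del with the halide-sensitive YFP; corrector assay measuring rescue of mutant channel to the surface after 24 h compound exposure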
MPTP block: inhibitors of mitochondrial permeability transition pore; inhibition, % at 10 µM; AID 602449; isolated mouse mitochondria, Ca2+ swelling absorbance, 30 min; 360,000 tested, 1.4% active;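 active = inhibition of 50% or more, scaled per plate between neutral and stimulator controls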;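 also: 0% = DMSO wells given calcium and 100% = 1 mM EGTA wells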
ATG4B inhibitor: blocks human ATG4B protease cleavage of LC3 substrate | ATG4B cleavage of LC3-PLA2, NBD-HPC fluorescence, 1 h | inhibition, % at 8.33 µM | 340,000 tested, 0.51% active; in the data active = inhibition above about 40%
Target sequence (Q9Y4P1 whole entry, looked up): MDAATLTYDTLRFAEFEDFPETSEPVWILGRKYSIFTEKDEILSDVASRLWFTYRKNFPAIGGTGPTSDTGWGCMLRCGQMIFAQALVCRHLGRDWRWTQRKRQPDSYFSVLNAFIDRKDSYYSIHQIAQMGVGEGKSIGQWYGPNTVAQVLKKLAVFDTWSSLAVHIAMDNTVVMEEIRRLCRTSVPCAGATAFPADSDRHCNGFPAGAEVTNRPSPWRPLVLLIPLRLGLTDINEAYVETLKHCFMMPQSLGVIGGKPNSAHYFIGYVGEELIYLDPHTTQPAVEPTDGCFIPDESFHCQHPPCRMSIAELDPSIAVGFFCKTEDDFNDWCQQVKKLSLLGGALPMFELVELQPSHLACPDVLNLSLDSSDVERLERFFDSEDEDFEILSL
MPTP counter: Rhodamine 123 counter-screen of mitochondrial pore hits | AID 624504 | 5,000 tested, 78% active | inhibition, % at 10 µM | isolated mitochondria, membrane potential, Rhodamine 123 fluorescence | shares compounds with MPTP block; in the data active = inhibition above about 22%;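 also: 0% = DMSO vehicle and 100% = positive control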
MPTP swell DR: dose response confirmation of mitochondrial permeability transition pore inhibitors. IC50, µM. isolated mitochondria swelling, absorbance. shares compounds with MPTP block. 780 tested, 58% active; in the data active = IC50 below about 20 µM
MPTP cs DR: counter-screen for mitochondrial permeability transition pore inhibitors, dose response; shares compounds with MPTP block; isolated mitochondria counterscreen, fluorescence read-out; IC50, µM; 780 tested, 49% active; AID 651564; in the data active = IC50 below about 80 µM
Active calls of the source: *; i = inactive; · = no result shown. A selection: hits, their analogues and other compounds. The true share with any hit is near 2.7%.

SMILES	SKN-1 inh	CendR NRP1 mod	F508del corr	MPTP block	ATG4B inhibitor	MPTP counter	others
Cc1cc(O)c2c(c1)C(=O)c1cc(O)cc(O)c1C2=O	7	-88	2	50*	1	80*
CC(C)COc1ccc(CNC(=S)Nc2ccccc2)cc1Cl	8	1	2	74*	36	86*
Cc1nn(-c2ccccc2)cc1/C=N/NC(N)=S	-12	-4	-1	0	4	·
C[C@H](CO)N1C[C@H](C)[C@@H](CN(C)C(=O)Nc2ccc(F)cc2)Oc2ccc(NC(=O)Nc3ccc(F)cc3)cc2CC1=O	·	·	-2	·	·	·
Cc1ccc(C)n1NC(=O)c1ccccc1O	5	-4	·	78*	10	58*
O=C(Cc1ccc(Cl)cc1)Nc1ncc([N+](=O)[O-])s1	-7	1	-1	96*	-4	89*
Cc1cc2cc(CNC(=O)COc3ccccc3)ccc2n1C	65	11	0	4	-11	·
Cc1ccccc1CSCCNC(=S)Nc1ccccc1	-5	0	-3	57*	13	78*
COc1cccc(C2NC(=S)N(Cc3ccc(Br)cc3)C(C)=C2C(C)=O)c1 (stereo not given)	·	·	4	·	·	·
Cc1ccc(NC(=S)NC(NC(=O)c2ccccc2)C(Cl)(Cl)Cl)c(C)c1 (stereo not given)	10	-6	·	73*	22	81*
C[C@@H]1CN([C@@H](C)CO)S(=O)(=O)c2ccc(C#CCN(C)C)cc2O[C@@H]1CN(C)C	·	·	2	·	·	·
O=C(/C=C/c1cccc([N+](=O)[O-])c1)NCCSCc1ccc(Cl)cc1	16	-7	·	51*	23	64*
CCOC(=O)c1cc2c(C)n(-c3ccc(C)cc3)c(C)c2ccc1=O	-13	-27	·	82*	2	35*
COCCN(C(=S)Nc1ccc(C)cc1C)C(C)c1cccs1 (stereo not given)	0	-3	-1	1	-4	·
Clc1ccccc1OCc1nc(-c2ccc(Br)o2)no1	3	-3	1	1	11	·
COC(=O)c1ccc(CN2CC(=O)N3[C@@H](CO)[C@@H](c4ccc(-c5cccnc5)cc4)[C@@H]3C2)cc1	·	·	-2	·	·	·
Cc1cccc(NC(=S)NNC(=O)COc2ccc(Cl)cc2Cl)c1	5	-1	·	55*	34	52*
CSc1ccc2c(c1)N(CCC1CCCCN1C)c1ccccc1S2 (stereo not given)	6	4	-12	85*	4	-22	MPTP swell DR=4.8*;MPTP cs DR=56*
CCC(=O)N1[C@H](CO)[C@H](c2ccc(-c3ccccc3OC)cc2)[C@H]1CNC(C)=O	·	·	-3	·	·	·
COCCN1C=C2C(=O)C(C)(OC(=O)CCC(=O)OC)C(=O)C(Br)=C2C=C1c1ccc(OC)cc1 (stereo not given)	30	13	·	-1	-3	·
COc1ccccc1-n1cnnc1SCC(=O)c1cc(C)n(Cc2cccs2)c1C	8	-13	·	7	-5	·
CCc1ccc(OCC(=O)Nc2ccncc2)cc1	14	5	2	63*	-4	58*
O=C(NNc1cccc(Cl)n1)Nc1cccc(C(F)(F)F)c1	10	4	·	70*	9	72*
CC(C)c1cc(C(=O)Nc2cc(Br)ccc2O)no1	6	-3	0	58*	-8	62*
Cc1ccc2nc(SC(C)C(=O)Nc3cccc([N+](=O)[O-])c3)[nH]c2c1 (stereo not given)	4	9	·	59*	-4	85*
SMILES	SKN-1 inh	CendR NRP1 mod	F508del corr	MPTP block	ATG4B inhibitor	MPTP counter	others
O=C(c1cnn(-c2ccccc2)c1)c1cc(F)ccc1O	0	-4	0	1	13	·
O=C(Nc1cccc(C(F)(F)F)c1)c1sc(Cl)nc1C(F)(F)F	9	-2	-1	83*	-3	77*
CC(=O)N=C1SC2CS(=O)(=O)CC2N1c1ccccc1Cl (stereo not given)	23	0	·	1	1	·
O=C(NC(NC(=S)Nc1ccccc1)C(Cl)(Cl)Cl)c1cccc(Cl)c1 (stereo not given)	3	22	·	96*	-7	77*
O=[N+]([O-])c1cc(S(=O)(=O)C(F)(F)F)ccc1Sc1nc2ccccc2[nH]1	-17	-4	·	57*	10	91*
COc1ccc(NC(=O)NC23CC4(C)CC(C)(CC(C)(C4)C2)C3)cc1OC	6	-9	-1	76*	-4	51*
Cc1ccc(NC(=O)C2CCN(S(=O)(=O)c3cc([N+](=O)[O-])ccc3Cl)CC2)nc1	0	-5	-2	81*	-15	80*
CN(C)C(=O)C[C@@H]1CC[C@H](NC(=O)NC2CCCC2)[C@@H](CO)O1	·	·	-4	·	·	·
Cc1ccc(CN2CC(=O)N3[C@H](CO)[C@@H](c4ccc(Br)cc4)[C@@H]3C2)cc1	·	·	-1	·	·	·
C[C@H](CO)N1C[C@H](C)[C@@H](CN(C)C(=O)Nc2cccc3ccccc23)Oc2ccc(NC(=O)NC3CCCCC3)cc2C1=O	·	·	-2	·	·	·
CC(C)(C)NC(=O)NC(=O)COC(=O)c1ccc(OC(F)(F)F)cc1	6	-4	·	3	-10	·
CNC[C@@H]1Oc2ncc(-c3ccccc3C)cc2C(=O)N([C@H](C)CO)C[C@@H]1C	·	·	3	·	·	·
COc1ccc(C#Cc2cnc3c(c2)C(=O)N([C@H](C)CO)C[C@H](C)[C@H](CN(C)Cc2ccncc2)O3)cc1OC	·	·	-2	·	·	·
Cc1nn(CC(=O)NCCCN2CCC(Cc3ccccc3)CC2)c(=O)c2cc(-c3ccccc3)nn12	7	15	2	74*	-8	-6	MPTP swell DR=i;MPTP cs DR=>80
Cc1cccc(Nc2nnc(SCc3cn4ccsc4n3)s2)c1	-2	-6	·	76*	9	-1	MPTP swell DR=>100;MPTP cs DR=>80
COc1ccc(CCC(=O)Nc2cccc(S(=O)(=O)N3CCCCCC3)c2)cc1OC	1	-1	2	0	-5	·
